# Screening data (PubChem BioAssay)
# VDR inhibitor: blocks the human vitamin D receptor; P11473; VDR-SRC2-3 peptide fluorescence polarization, 2 h; Potency, µM, inactives show max response, negative = inhibition, usual class: inhibitors; actives 0.93% (n = 400,000); also: % is scaled to controls: 0 for no effect and ±100 for the full control effect
# Target sequence (P11473 whole entry, looked up): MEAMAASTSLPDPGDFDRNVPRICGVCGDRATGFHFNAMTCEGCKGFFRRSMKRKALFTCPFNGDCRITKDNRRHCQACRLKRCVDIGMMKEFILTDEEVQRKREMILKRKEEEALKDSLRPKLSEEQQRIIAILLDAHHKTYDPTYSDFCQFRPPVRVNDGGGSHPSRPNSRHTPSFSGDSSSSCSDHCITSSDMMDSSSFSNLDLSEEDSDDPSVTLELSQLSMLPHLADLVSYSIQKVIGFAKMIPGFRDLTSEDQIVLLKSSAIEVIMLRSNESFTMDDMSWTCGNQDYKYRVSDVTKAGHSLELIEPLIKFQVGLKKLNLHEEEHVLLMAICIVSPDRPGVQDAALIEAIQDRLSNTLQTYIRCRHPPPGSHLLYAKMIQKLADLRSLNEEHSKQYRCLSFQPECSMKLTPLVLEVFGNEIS
#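 Reagent solutions, kept cold and dark, are dispensed first; compounds are then pinned in at 23 nl, plates briefly spun, and incubated 2 h at ambient temperature. Inhibition of VDR–SRC2-3 peptide binding is read by fluorescence polarization.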
# GLS inhibitor: inhibitors of human glutaminase (GLS). actives 0.21% (n = 410,000). Potency, µM (titrated, usually from 45.5 µM), inactives show at the top dose activity change, negative = inhibition, hits mostly inhibitors. GLS enzymatic activity, qHTS titration. O94925; also: % is scaled to controls: 0 for no effect and ±100 for the full control effect
#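 Compounds were pin-transferred onto hKGA, after which L-glutamine (1 mM solution) and a detection mix of glutamate oxidase, HRP and Amplex Red were added. Initial and 30 min RT fluorescence reads were collected.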
# PLK1 PBD inh: blocks phosphopeptide binding to human PLK1 polo-box domain. AID 720504. Plk1 PBD binding of FITC phosphopeptide, fluorescence polarization. P53350. Potency, µM, without a hit: max response, negative = inhibition, most hits filed as inhibitors. actives 2.8% (n = 360,000); also: series mostly up to about 57 µM; % is scaled to controls: 0 for no effect and ±100 for the full control effect; nearly all actives have a fitted effect of over 65% in size
# Mito fusion act: blocks mitochondrial division or promotes mitochondrial fusion | S. cerevisiae fusion-defective mutant growth rescue, CellTiterGlo 48 h | Potency, µM (highest dose often 46.1 µM), for the others: at the top dose growth rescue (activation), hits mostly activators | actives 0.23% (n = 320,000); also: % of control where 0% means no effect; nearly all actives have a fitted effect of over 45% in size
#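 S. cerevisiae fusion-defective temperature-sensitive mutants (e.g. fzo1-1, mgm1-5) grown 48 h at 37C in YPEG (ethanol/glycerol non-fermentable) medium with 23 nl compound per well; growth rescue read as CellTiterGlo luminescence.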
# GCN5L2 inh: blocks human GCN5L2 histone acetyltransferase | GCN5L2 HAT assay, ThioGlo1 CoA-SH fluorescence | actives 0.21% (n = 390,000) | Q92830 | Potency, µM (top dose mostly 58.9 µM), without a hit: at the top dose activity change, negative = inhibition, hits mostly inhibitors; also: % is scaled to controls: 0 for no effect and ±100 for the full control effect
#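 qHTS, 1536-well. 20nM enzyme, pH 7.5 HEPES/EDTA/Tween-20 buffer; 15 min compound preinc., RT. Start: 75uM H3(1-25), 70uM AcCoA, 50uM ThioGlo1. Read Ex340/Em540 at t=0 (autofluorescence flag) and t=20 min.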
# PKM2 activator: increases activity of human pyruvate kinase M2; P14618; purified PKM2, Kinase-Glo ATP luminescence, activation; response scale: 0% is enzyme alone, no compound; actives 0.34% (n = 260,000); Potency, µM (doses to about 57.5 µM), inactives show at the top dose activation, hits mostly activators; also: % is scaled to controls: 0 for no effect and ±100 for the full control effect; nearly all actives have a fitted effect of over 55% in size
#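 Kinase-Glo luminescence reports ATP generated from ADP (0.1 mM) and PEP (0.5 mM) by purified hPK-M2 after 1 h at room temperature, pH 7.2 imidazole buffer; intermediate enzyme activity allows detecting inhibitors and activators.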
# Active calls of the source: *; ? = inconclusive; · = no result shown; [ ] = another dose, or the depositor's remark. Compounds with a hit are over-represented: about 3.4% of the library has one in this group of screens. Calls follow the shape of the dose curve; as a rule, active = well fitted curve in the direction sought with a large enough effect; inconclusive = small, poorly fitted or top-dose-only effect, or another doubt; inactive = no such curve, though single readings can be large; an effect the other way counts as inactive or inconclusive. Potency is read from the fitted curve at half-maximal effect.
SMILES,VDR inhibitor,GLS inhibitor,PLK1 PBD inh,Mito fusion act,GCN5L2 inh,PKM2 activator
COc1cc(C)c(CC/C(C)=C/C=C/C(C)=O)c(C)c1C,79µM*,·,·,·,·,·
Cc1ccc2c(CN3CCN(c4ccc(Cl)cc4)CC3)cc(=O)oc2c1,9%,-6%,·,·,2%,·
CNC(=S)N(Cc1ccc(OC)cc1)Cc1cc2cccc(C)c2[nH]c1=O,?,?,13µM*,7%,-4%,6%
O=C(O)c1ccc(CNC(=O)C2CCN(S(=O)(=O)c3ccc4c(c3)OCCO4)CC2)cc1,·,1%,-18%,·,·,·
CCCC(C)C(=O)Nc1cc(S(=O)(=O)N2CCCCC2)ccc1N1CCOCC1 (stereo not drawn),7%,-3%,-17%,2%,0%,·
NC(=O)C1CCCN(C(=O)c2ccc3c(c2)NC(=O)CS3)C1 (stereo not drawn),-8%,-8%,3%,-3%,-5%,·
O=C(CSc1nc(-c2ccccc2)ns1)N1CCOCC1,-25%,-10%,21µM*,-21%,-8%,0%
CCOc1ccc(-n2nc3ccc(NC(=O)c4ccc(C)cc4C)cc3n2)cc1,-8%,5%,·,·,-5%,·
CN1CCN(c2ncc3nc(-c4ccccc4)c(=O)n(Cc4cccs4)c3n2)CC1,-8%,·,·,·,-6%,·
CCOC(=O)N1CCN(/[N+]([O-])=N/Oc2ccc([N+](=O)[O-])cc2[N+](=O)[O-])CC1,45µM*,·,·,-7%,-14%,·
O=C(NC(=S)Nc1cc(S(=O)(=O)N2CCOCC2)ccc1N1CCOCC1)c1ccco1,-7%,-11%,-9%,-6%,-5%,0%
COc1ccc(C2NC(=O)C(C#N)=C(S)N2c2cccc(C)c2)cc1OC (stereo not drawn),?,5%,?,4%,-10%,-9%
COCCNC(=S)Nc1ccc(N2CCCCC2)cc1,32µM*,18%,3.8µM*,-11%,-12%,-16%
S=c1[nH]nc(SCc2ccccc2)c2[nH]cnc12,-10%,7.1µM*,?,·,·,·
C=C1C(=O)[C@]23C[C@H]1CCC2[C@@]1(C)C(C[C@@H]3O)[C@](C)(C(=O)OC)CC[C@@H]1OC(C)=O (stereo partly drawn),·,-3%,11µM*,·,·,·
Cc1cc2c(cc1S(=O)(=O)Nc1cccc(Cl)c1C)n(C)c(=O)c(=O)n2C,-3%,20%,·,·,-10%,·
O=C(Cn1cnc2ccccc2c1=O)c1ccccc1,3%,-6%,-1%,-5%,0%,0%
COc1ccc2oc(C(=O)NCCN3CCOCC3)c(C)c2c1OC,2%,-13%,-8%,-1%,-2%,-12%
Cc1ccc([C@H]2C(C(=O)O)=CC[C@@H](c3ccc(C)cc3)N2S(=O)(=O)c2ccccc2C)cc1,-11%,18%,?,·,-3%,·
Cc1ccc(N(CC(=O)NC2CC2)S(=O)(=O)c2ccccc2)c(C)c1,14%,-2%,-3%,2%,-5%,5%
Cc1cc(Cl)ccc1C(=O)C1CCCN(C(=O)c2cccc(N3CCCC3=O)c2)C1 (stereo not drawn),?,38%,24µM*,14%,-3%,·
Cn1c(Cl)cnc1C1CC(=O)c2cc(Cl)ccc2O1 (stereo not drawn),79µM*,2%,-3%,-14%,-2%,?
COc1cc(/C=C2\SC(=S)N(CC(=O)O)C2=O)ccc1OC(=O)c1ccco1,-28%,13%,-9%,-8%,-3%,·
NC(=O)C1CCN(C(=S)c2ccc(-c3ccc(Br)cc3)o2)CC1,2%,-12%,12µM*,1%,-9%,-1%
COc1ccc(/C(C)=N/N=C2/NC(=O)CC(C(=O)O)S2)cc1 (stereo not drawn),?,?,12µM*,-3%,-23%,-2%
SMILES,VDR inhibitor,GLS inhibitor,PLK1 PBD inh,Mito fusion act,GCN5L2 inh,PKM2 activator
c1nc(SSc2ncnc3nc[nH]c23)c2[nH]cnc2n1,25µM*,-25%,0.84µM*,·,·,·
O=C(O)c1cnc(-c2ccccc2)nc1Sc1ccccc1,4%,10%,?,3%,-3%,-3%
COc1cc(/C=C2/SC(=O)NC2=O)ccc1OCc1ccccc1,16%,3%,?,13%,-2%,-5%
COc1ccc(-c2nnc(SCC(=O)N(C)C3CCS(=O)(=O)C3)n2CC(C)C)cc1 (stereo not drawn),·,9%,-12%,·,·,·
Cc1c(N=Cc2cccs2)c(=O)n(-c2ccccc2)n1C,5%,-5%,-2%,3%,-7%,3%
C(=N\Nc1nc(-c2ccccc2)cs1)/c1ccncc1,10%,?,-20%,3%,-6%,2%
CCN(C(=O)CSc1nc2cc(S(=O)(=O)N(CC)CC)ccc2o1)C1CCS(=O)(=O)C1 (stereo not drawn),?,-7%,21µM*,2%,-4%,-1%
C=C1C(=O)[C@]23C[C@H]1CC[C@H]2[C@]1(C)[C@@H](OC(C)=O)CC[C@@](C)(C(=O)OC)[C@H]1C[C@@H]3OC(C)=O,·,3%,?,·,·,·
Cc1ccc(-c2nnc(SCC(=O)Nc3cccnc3Cl)n2N)cc1,3%,-6%,-2%,·,0%,·
CC(=O)N1c2ccc(S(=O)(=O)NCCC(=O)NCc3ccc(N(C)C)cc3)cc2CC1C (stereo not drawn),?,?,11µM*,-1%,-5%,·
CCCCCCCCCCCCC(=O)N1CCCC[C@H]1CNC(=O)[C@@H](N)CCCCN,29%,·,·,·,-13%[0.501 µM],·
Cn1c(=O)oc2cc(S(=O)(=O)Nc3cccc(C(=O)O)c3)ccc21,5%,1%,-2%,-2%,2%,-2%
CSc1cccc(NC(=O)c2nnn(CC(=O)Nc3cc(C)cc(C)c3)c2N)c1,?,?,13µM*,-3%,-7%,·
Cc1cccc(-n2c(=S)[nH]c3sc4c(c3c2=O)CCc2ccccc2-4)c1,?,10µM*,3µM*,3%,?,8%
CCCc1cc(=O)[nH]c(SCC(=O)N(C)CC(=O)Nc2ccccc2CC)n1,?,57%,27µM*,1%,-3%,2%
CC(=O)N(C)c1ccc(NC(=O)N2CCOCC2)cc1,-23%,6%,-28%,0%,-3%,-1%[11.5 µM]
OCc1ccccc1SSc1ccccc1CO,8.9µM*,?,0.27µM*,·,·,·
O=C(O)CSc1nnc(-c2cccc(S(=O)(=O)N3CCOCC3)c2)n1-c1ccc(F)cc1,-7%,0%,-3%,·,-8%,·
CCCCCCCC/C=C\CCCCCCCC(=O)NCCO,1%,-3%,-15%,-1%,-21%,·
Cc1oc(-c2ccc(Cl)cc2)nc1CN1CCCC(C(=O)NC2CC2)C1 (stereo not drawn),?,10%,21µM*,10%,1%,·
COc1ccc(C2CC(=O)N3CN(c4ccccc4F)CSC3=C2C#N)cc1OC (stereo not drawn),32µM*,8%,30µM*,1%,22µM*,-19%
O=C1CCCCCCCN1Cc1ccccc1,-4%,-3%,-5%,·,·,·
CCOc1ccccc1C1CC(=O)NC2=C1C(=O)CC(C)(C)C2 (stereo not drawn),-2%,-14%,27µM*,3%,-5%,-1%
CC(C)c1cccc2nc3c(c([Si](C)(C)C)c12)Cn1c-3cccc1=O,·,·,·,·,·,-4%
